62 sequences from the supplement of paper PMC3724861 can be followed below.

Shown is part of a subset that was picked to be rich in hits. No count for the full screen is at hand. A number with no mark means an inactive call. Bounds are passed on as bounds.

The test system of the experiment is T1, Caupolican (Caup) homeodomain DNA-binding domain.
T1 sequence: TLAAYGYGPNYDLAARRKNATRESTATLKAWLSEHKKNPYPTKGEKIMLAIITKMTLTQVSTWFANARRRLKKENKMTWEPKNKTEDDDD
Nature of the experiment: PBM E-score (8-mer, recovered from the published 9-mer minima) (E-score (dimensionless, -0.5 to 0.5)); Drosophila protein; higher = stronger relative binding preference, active = 0.31 or more. A digest of the protocol: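 An enrichment score, with higher meaning stronger, expresses relative binding preference for each short DNA word. The protein used was Caup's homeodomain DNA-binding domain (residues 214-303), produced by in vitro transcription and translation and tested at 100 nM on custom-designed protein binding microarrays. The 8-mer values were recovered from published 9-mer scores, each equal to the lower of its two constituent 8-mer scores.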
For the sequence GGGTACAA, the “PBM E-score” value was 0.242. Then GCATACAA, with 0.247; and ACGTGTCG, with 0.301.

For CTCGGACA, the “PBM E-score” value was 0.086. With AGTGTATA, the “PBM E-score” value is 0.14. Then ACAAGGTC, with 0.298; and CAGTTAGA, with -0.0838; and AGCATGGA, with 0.0568. Then TATGTCCA, with 0.214. Then ACATCAAG, with 0.227; and CATACATC, with 0.251. Take CGAGGTCA: the “PBM E-score” value was -0.0898. For CGACATCC, the “PBM E-score” value was 0.134. With CACACGTA the figure was 0.142; with ACATCAAT, 0.316 (active). With ACTTGTAA the figure was 0.403 (active). With TGCAGTAA the figure was 0.0534.

As for CAATGTAG, the “PBM E-score” value is 0.182. As to GCTACATA, the “PBM E-score” value was 0.248. With AGTACAAG the figure was 0.416 (active); with AACAACTA, ≥ 0.319 (active); with AATACAAT, 0.226. Then GCACAATA, with 0.0168; and CATGTATC, with 0.408 (active); and CATGAACG, with 0.0839. Take GTGTATAA: the “PBM E-score” value was 0.202. With CGTACACC the figure was 0.205; with CCGATAAC, 0.0305; with CTTTTCGC, -0.012. With GACAAAGA the figure was 0.13; with CAACACAA, 0.241; with AGCGGCGG, -0.225. With ATATGTGC the figure was 0.118.

For the sequence GTACACAA, the “PBM E-score” value was 0.338 (active).

Turning to GCGCCCTA, the “PBM E-score” value was -0.273.

As to ACCGTGTG, the “PBM E-score” value is 0.115.

On to ATGACATG, for which the “PBM E-score” value was 0.422 (active). With ACTATGTA the figure was 0.312 (active); with CATTACCA, 0.119; with ATGTCAAC, 0.324 (active). With TGACAGCA the figure was 0.185.

Regarding CACCTACC, the “PBM E-score” value is -0.0826. On to TACACGCA, for which the “PBM E-score” value is 0.29. In the case of AGAGGTAC, the “PBM E-score” value is 0.0429. With CATAGTGA the figure was 0.155.

TAGATGGA: the “PBM E-score” value was 0.0256. For the sequence AATGTCGC, the “PBM E-score” value was 0.191.

Regarding AGGTATAA, the “PBM E-score” value was 0.0486. Turning to ATATGTAA, the “PBM E-score” value is 0.34 (active). Then CGCGAACG, with -0.0783. With GTGTCAAC, the “PBM E-score” value is 0.272. Consider ATTACAGA, for which the “PBM E-score” value is 0.208. Turning to AGCCGAAT, the “PBM E-score” value is -0.0412. Then CTATTTAA, with -0.0109; and AACACGCT, with 0.267.

Regarding CATATGTA, the “PBM E-score” value was 0.334 (active). Then CCGATGTA, with 0.159; and CACATAAC, with 0.223; and CGAAGGTC, with -0.156.

As for CTGTTTTC, the “PBM E-score” value was 0.134. With AAAGAAGT the figure was 0.0392; with GCTAGATA, 0.0474.
